From PubChem BioAssay AID1851 (National Center for Advancing Translational Sciences (NCATS), 2009)
In all, about 16,000 compounds went through this assay and about 5,700 (36%) were called active. About 24% were inconclusive and are not listed. The list shows a part of the results. A number with no mark means an inactive call. Calls follow the shape of the dose curve; as a rule, active = well fitted curve in the direction sought with a large enough effect; inconclusive = small, poorly fitted or top-dose-only effect, or effect the other way; inactive = no such curve, though single readings can be large or run the other way.

target: Cytochrome P450 1A2 (Homo sapiens) (UniProt P05177); assay: Cytochrome panel assay with activity outcomes; conditions: recombinant CYP, pro-luciferin dealkylation, luminescence, p450-cyp1a2; series mostly up to 57.1 µM; activity, negative = inhibition: at the top concentration
Sequence (P05177 whole entry, looked up): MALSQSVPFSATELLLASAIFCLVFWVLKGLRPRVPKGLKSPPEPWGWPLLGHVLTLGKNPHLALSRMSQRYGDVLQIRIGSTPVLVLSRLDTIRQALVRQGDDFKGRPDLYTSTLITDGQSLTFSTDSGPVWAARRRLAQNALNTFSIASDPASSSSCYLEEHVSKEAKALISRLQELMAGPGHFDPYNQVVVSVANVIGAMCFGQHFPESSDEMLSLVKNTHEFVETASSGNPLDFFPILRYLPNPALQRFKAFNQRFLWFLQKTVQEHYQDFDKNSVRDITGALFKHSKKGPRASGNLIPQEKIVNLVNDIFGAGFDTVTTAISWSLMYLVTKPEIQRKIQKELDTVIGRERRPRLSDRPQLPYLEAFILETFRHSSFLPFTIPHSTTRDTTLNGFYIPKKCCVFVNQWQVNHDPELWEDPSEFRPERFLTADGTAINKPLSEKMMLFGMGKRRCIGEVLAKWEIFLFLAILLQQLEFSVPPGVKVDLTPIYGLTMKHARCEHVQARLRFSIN
% is scaled to controls: 0 for no effect and ±100 for the full control effect.

Row | SMILES | activity, negative = inhibition | AC50
1 | COC(=O)Nc1nc2ccc(Sc3ccccc3)cc2[nH]1 |  | 794 nM (active)
2 | N#CCCN | -4.42% (inactive) | 
3 | CC1=C(CC[C@H](C)CO)O[C@@H]2C[C@@H]3[C@H]4CC[C@H]5C[C@@H](O)CC[C@]5(C)[C@@H]4CC(=O)[C@@]3(C)[C@@H]12 | -21.1% [at 2.29 µM] (inactive) | 
4 | Cc1nnc2ccc(-c3cccc(C(F)(F)F)c3)nn12 |  | 79.4 nM (active)
5 | CN(C(=O)Cc1ccc(Cl)c(Cl)c1)[C@@H](CN1CCCC1)c1cccc(OCC(=O)O)c1 | 2.92% (inactive) | 
6 | O=[N+]([O-])c1cc(-c2ccc([As](=O)(O)O)cc2)ccc1[As](=O)(O)O | -10.9% [at 2.29 µM] (inactive) | 
7 | O=S(=O)(c1ccccc1)N1CCCCC1c1cccnc1 (centres undefined) | -6.92% (inactive) | 
8 | O[Si@](CCCN1CCCCC1)(c1ccc(F)cc1)C1CCCCC1 | -13.9% (inactive) | 
9 | CN(C)CCC(=O)[C@@]1(O)CC[C@H]2[C@H]3CC=C4C[C@@H](O)CC[C@]4(C)[C@H]3CC[C@]21C | -5.71% [at 11.4 µM] (inactive) | 
10 | N#CCCCC[N+]12CN3CN(CN(C3)C1)C2 | 15% [at 2.29 µM] (inactive) | 
11 | C[C@@]12CC[C@H]3[C@@H](CC[C@@H]4C[C@H]5S[C@H]5C[C@]43C)[C@H]1CC[C@H]2O |  | 25.1 nM (active)
12 | O=[N+]([O-])c1ccc(N2CCNCC2)cc1NCC1CCCO1 (centres undefined) |  | 1410 nM (active)
13 | COc1cc(CCN)ccc1O | -19.4% (inactive) | 
14 | C=CCn1c(O)c(C(CC)=NC2CC2)c(=O)[nH]c1=O |  | 708 nM (active)
15 | CCN1CCN(Cc2cc(OC)c(OC)cc2[N+](=O)[O-])CC1 | -23.6% (inactive) | 
16 | CN1C(=O)C(=Cc2ccc(N3CCCCCC3)o2)C(=O)N(C)C1=S |  | 1580 nM (active)
17 | N#C/C(=C\c1ccc(O)c(O)c1)C(=O)NCCCNC(=O)/C(C#N)=C/c1ccc(O)c(O)c1 | -13.5% (inactive) | 
18 | N=C1c2ccccc2CN1NC(=O)c1ccc(F)cc1 | -18% (inactive) | 
19 | O=C(O)[C@@H]1[C@H](C(=O)O)[C@]2(Cl)C(Cl)=C(Cl)[C@@]1(Cl)C2(Cl)Cl | -14.5% [at 11.4 µM] | 
20 | COc1ccc2[nH]c3c(c2c1)CCNC3 |  | 3160 nM (active)
21 | O=C(O)/C=C\c1ccc[c]([Sb](=[O])([OH])[OH])c1 | -9.5% [at 2.29 µM] (inactive) | 
22 | CCCOc1ccc2[nH]cc(C3=CCNCC3)c2n1 |  | 126 nM (active)
23 | CC(C)c1nccn1Cc1ccc(Cl)cc1Cl | -14.7% [at 11.4 µM] (inactive) | 
24 | NN=C(N)N | -5.67% (inactive) | 
25 | NCC[Se][Se]CCN |  | 3160 nM (active)

Row | SMILES | activity, negative = inhibition | AC50
26 | COC(=O)[C@@H](N)CCCN=C(N)N[N+](=O)[O-] | -23.3% (inactive) | 
27 | COc1cc(CCN)c(OC)c(OC)c1 |  | 3160 nM (active)
28 | COc1ccc2c(c1)CCC1[C@@H]2CCC2(C)[C@@H](NCCCCCCN3C(=O)C=CC3=O)CC[C@@H]12 (some centres undefined) | -3.16% (inactive) | 
29 | Cc1ccc(N2C(=O)/C(=C/c3ccc(CN(CCC#N)S(C)(=O)=O)o3)C(=O)NC2=S)cc1C | -25.3% (inactive) | 
30 | CC1=C2C(=O)[C@@H]3[C@@H](CC=C4C[C@@H](O)CC[C@@]43C)[C@H]2CC[C@@]12O[C@H]1C[C@H](C)CN[C@H]1[C@@H]2C | -16.8% [at 11.4 µM] | 
31 | CN(C)CS/C(N)=N/[C@H](O)C(Cl)(Cl)Cl | 4.09% [at 2.29 µM] | 
32 | CCCCc1nc2ccccc2c(=O)n1-c1ccc(Cl)cc1[N+](=O)[O-] | -25.1% (inactive) | 
33 | O=C(O)[C@H]1C[C@@H]1[C@H](NP(=O)(c1ccccc1)c1ccccc1)c1ccccc1 |  | inactive
34 | C=C1[C@@H]2C[C@@]3([C@H]1O)[C@H]1C[C@@H]4[C@@]5(C)CC[C@H](O)[C@]4([C@H]1N(CC)C5)[C@H]3C[C@H]2O |  | inactive
35 | c1csc(CN2CC3(CCNCC3)C2)n1 | 12.5% (inactive) | 
36 | NS(=O)(=O)c1cc([C@@]2(O)NC(=O)c3ccccc32)ccc1Cl | -4.19% [at 25.6 µM] | 
37 | Oc1ccc2c3c1O[C@@H]1c4[nH]c5c(c4C[C@@]4(O)[C@@H](C2)N(CC2CC2)CC[C@]314)C[C@]1(O)[C@@H]2Cc3ccc(O)c4c3[C@@]1(CCN2CC1CC1)[C@H]5O4 | -5.25% (inactive) | 
38 | CN1C(=O)C(C2c3ccccc3C(=O)N2Cc2ccc([N+](=O)[O-])cc2)C(=O)N(C)C1=O (centres undefined) | -15.7% (inactive) | 
39 | N[C@@]1(C(=O)O)CC[C@H](C(=O)O)C1 |  | inactive
40 | CC(O)(CS(=O)(=O)c1cccc(C(F)(F)F)c1)C(=O)Nc1ccc(C(F)(F)F)cc1 (centres undefined) | -15.7% (inactive) | 
41 | c1ccc2sc(C3(N4CCCCC4)CCCCC3)cc2c1 |  | inactive
42 | O=c1oc(Cl)c(Cl)c2ccccc12 |  | 1000 nM (active)
43 | CC[C@@H]1CN2CCc3cc(OC)c(OC)cc3[C@H]2C[C@@H]1C[C@@H]1NCCc2cc(OC)c(OC)cc21 | -2.31% (inactive) | 
44 | CCN1C[C@@]2(COC)CC[C@H](O)[C@@]34[C@@H]2C[C@@H]([C@@H]13)[C@]1(O)C[C@@H](OC)C2C[C@H]4[C@H]1[C@H]2OC(C)=O | -7.59% [at 25.6 µM] (inactive) | 
45 | C[C@@H]1O[C@H](OC2[C@@H](O)[C@H](O)C(O)[C@H](O)[C@H]2O)[C@@H](N)C[C@@H]1N=C(N)C(=O)O (some centres undefined) | 1.22% [at 2.29 µM] | 
46 | O=C(Cn1ncc2ccsc2c1=O)N1CCC2(CC1)OCCO2 |  | inactive
47 | COc1ccccc1CN1CCCC2(CCN(C(=O)Oc3ccccc3)CC2)C1 |  | inactive
48 | CN1C(=O)C(=Cc2ccc(N3CCCCC3)o2)C(=O)N(C)C1=S |  | 1580 nM (active)
49 | O=C(Cc1ccc(Cl)c(Cl)c1)N1CCCC[C@H]1CN1CCCC1 | -16.4% (inactive) | 
